Measurements reported in PubChem BioAssay (NCATS).

molecular target: Glucocorticoid receptor (Homo sapiens) (UniProt P04150); assay: GR-GFP Redistribution (AID 450); conditions: U2OS GR-GFP nuclear translocation, laser cytometry, 2 h; series mostly up to 20.6 µM
Potency means the concentration at half of the fitted maximal effect.

Chain of Glucocorticoid receptor (Homo sapiens) (P04150 whole entry, looked up): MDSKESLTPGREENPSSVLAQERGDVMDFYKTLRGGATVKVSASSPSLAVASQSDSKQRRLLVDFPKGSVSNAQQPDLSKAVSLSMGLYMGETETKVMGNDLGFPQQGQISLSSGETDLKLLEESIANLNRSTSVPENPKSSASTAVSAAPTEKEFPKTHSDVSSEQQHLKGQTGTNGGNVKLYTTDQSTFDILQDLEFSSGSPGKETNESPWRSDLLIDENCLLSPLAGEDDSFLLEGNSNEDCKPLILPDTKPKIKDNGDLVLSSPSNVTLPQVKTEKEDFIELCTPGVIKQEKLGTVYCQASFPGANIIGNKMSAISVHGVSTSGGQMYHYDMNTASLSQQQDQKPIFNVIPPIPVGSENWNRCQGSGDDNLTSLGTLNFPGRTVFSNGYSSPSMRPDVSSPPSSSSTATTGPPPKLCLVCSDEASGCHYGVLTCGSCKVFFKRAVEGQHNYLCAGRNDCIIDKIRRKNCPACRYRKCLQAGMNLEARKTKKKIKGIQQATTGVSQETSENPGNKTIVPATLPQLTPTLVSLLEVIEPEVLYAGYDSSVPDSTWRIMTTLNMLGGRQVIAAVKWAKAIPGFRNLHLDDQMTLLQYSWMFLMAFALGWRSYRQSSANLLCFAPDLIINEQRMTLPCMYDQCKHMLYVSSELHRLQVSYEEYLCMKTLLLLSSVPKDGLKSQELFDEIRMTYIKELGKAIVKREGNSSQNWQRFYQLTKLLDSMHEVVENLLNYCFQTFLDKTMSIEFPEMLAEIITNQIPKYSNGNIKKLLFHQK

Potency, inactive:
COCCNc1cc(C)c(C#N)c2nc3ccccc3n12 > 20.6 µM
C=CCc1cccc(/C=N/n2cnnc2)c1O > 20.6 µM
N#Cc1nc(-c2cccs2)oc1NCc1ccccc1Cl > 20.6 µM
Cc1cccc(N2CN=c3s/c(=C\c4ccncc4)c(=O)n3C2)c1 > 20.6 µM
Cc1ccc(OCC(O)CNS(=O)(=O)c2ccccc2C(=O)O)cc1 (stereo not given) > 20.6 µM
CCOc1ccc(C2C(C#N)=C(N)Oc3cc(C)n(CCN4CCOCC4)c(=O)c32)cc1OCC (stereo not given) > 20.6 µM
CCC[C@@H]1C[C@@H](C(=O)N[C@H]([C@@H](C)O)[C@H]2O[C@H](SC)[C@H](O)[C@@H](O)C2O)N(C)C1 (stereo not given in full) > 20.6 µM
Cc1nc2sc3c(c2c(=O)o1)CC(C)(C)OC3 > 20.6 µM
Cc1nc2oc(C(=O)c3ccc(Br)cc3)c(N)c2c2c1COC(C)(C)C2 > 20.6 µM
Cn1c(=O)c2c(nc(Oc3ccc4c(c3)OCO4)n2Cc2ccc(Br)cc2)n(C)c1=O > 20.6 µM
COc1ccc(C2NC3=C(CCC3)C3(C#N)C(OC)(OC)N=C(N)C23C#N)cc1 (stereo not given) > 20.6 µM
CCn1cc(C(=O)NCc2ccco2)c(=O)c2cc(F)c(N3CCN(C(=O)c4ccco4)CC3)cc21 > 20.6 µM
COc1ccccc1Nc1ncc(-c2cccs2)s1 > 20.6 µM
c1ccc(OCc2nn3c(-c4ccccn4)nnc3s2)cc1 > 20.6 µM
COc1ccccc1-c1nnc2sc(C3CCCCC3)nn12 > 20.6 µM
Cc1csc2nc(CSc3nc4ccccc4o3)cn12 > 20.6 µM
CCCSC1=C(C#N)C(c2ccc(OC)cc2)C2=C(CC(C)(C)CC2=O)N1 (stereo not given) > 20.6 µM
COc1ccc(OC)c(C2C(C(=O)c3ccco3)=C(O)C(=O)N2CCCN2CCOCC2)c1 (stereo not given) > 20.6 µM
CC(O)(C#CCN1CCOCC1)c1ccccc1 (stereo not given) > 20.6 µM
Clc1ccc(-n2ncc3c(NCCCn4ccnc4)ncnc32)cc1 > 20.6 µM
CCOc1ccc(-c2nnc3sc(COc4ccccc4)nn23)cc1 > 20.6 µM
CCSC1=C(C#N)C(c2cccs2)C(C(=O)OC)=C(C)N1 (stereo not given) > 20.6 µM
Clc1ccc(-n2ncc3c(NCc4ccccn4)ncnc32)cc1 > 20.6 µM
CC(C)(C)n1cnc2cc(NS(=O)(=O)c3ccc(Br)cc3)ccc21 > 20.6 µM
c1ccc(N2CCN(c3nc(-c4ccccn4)nc4ccccc34)CC2)cc1 > 20.6 µM
Cn1c(=O)c2c(nc(NCc3ccco3)n2Cc2ccccc2Cl)n(C)c1=O > 20.6 µM
COc1ccc(CC(=O)Nc2cccc(-c3nnc(-c4ccco4)o3)c2)cc1 > 20.6 µM
Cc1cc(C)n(S(=O)(=O)Cc2ccccc2)n1 > 20.6 µM
Cc1cc(OCCN2CCCCC2)nc2ccccc12 > 20.6 µM
C=CCOC(=O)C1=C(C)NC(SCC(=O)N(CC)CC)=C(C#N)C1c1ccco1 (stereo not given) > 20.6 µM
Cc1cc(N/C=C/C(=O)c2cccc3ccccc23)no1 > 20.6 µM
N#Cc1c(NCCN)nc(NCc2ccccc2)c2c1CCN(Cc1ccccc1)C2 > 20.6 µM
Cc1ccc(C(=O)CSC2=C(C#N)C(c3ccco3)C3=C(CCCC3=O)N2)cc1 (stereo not given) > 20.6 µM
CCNCc1cc2cc(C)ccc2[nH]c1=O > 20.6 µM
CCCc1[nH]nc2c1C(c1c(C)nn(-c3ccccc3)c1Cl)C(C#N)=C(N)O2 (stereo not given) > 20.6 µM
Clc1ccc(-c2nn3c(-c4cccc(Cl)c4)nnc3s2)cc1 > 20.6 µM
COc1cccc(-c2nc(NCc3ccco3)c3ccccc3n2)c1O > 20.6 µM
O=C(NCCCN1CCOCC1)C1(c2ccccc2)CCOCC1 > 20.6 µM
CCN1CCc2c(C#N)c(N3CCOCC3)nc(NCCO)c2C1 > 20.6 µM
CC(C)Oc1ccc(/C(O)=C2/C(=O)C(=O)N(CCN3CCOCC3)C2c2ccccc2)cc1 (stereo not given) > 20.6 µM
